Holding throughout (set-up): species or system human, MV4-11 + K-562 + COLO205 + SK-N-BE2 + OVCAR-8
Test [1] relates to HCK. The conditions noted are these: read-out: apparent Kd, n = 1.
The test system of test [2] is RIPK2. The conditions noted are these: read-out: apparent Kd; compound concentrations: 100 nM and 1000 nM (sheet 'Samples'), CATDS: 0.252300510926462; n = 1.
The test system of test [3] is RIPK3. The note with it: read-out: apparent Kd; compound concentrations: 100 nM and 1000 nM (sheet 'Samples'), CATDS: 0.107109560808048; n = 1.
Test [4] has as its system YES1. The note with it: read-out: apparent Kd; compound concentrations: 100 nM and 1000 nM (sheet 'Samples'), CATDS: 0.19959075009265401; n = 1.
In test [5] the test system is ACOX1. The conditions noted are these: read-out: apparent Kd, n = 1.
Test [6] concerns GAK. The note with it: read-out: apparent Kd; compound concentrations: 100 nM and 1000 nM (sheet 'Samples'), CATDS: 6.3982915513231806E-2; n = 1.
The mark [7] stands for this setting: compound concentrations:100 nM and 1000 nM (sheet 'Samples').

Where two headings read alike, the source gives them in different places.

This passage reports potency estimated from few doses results from PMC11062922 (Nature Chemical Biology, 2023).

As for `Cc1ccc(NC(=O)Nc2ccccc2)cc1-c1ccc(C(=O)Nc2ccncc2)cc1` [GSK1398471A], the potency estimated from few doses in test [1] (compound concentrations: 100 nM and 1000 nM (sheet 'Samples'), CATDS: 0.185556916463613) was 507 nM; in test [2] it was 310 nM; in test [3] it was 1620 nM; in test [4], 448 nM.
`CC(=O)Nc1ccc2c(C3=C(c4cn(C)c5ccccc45)C(=O)NC3=O)cn(C)c2c1` [RO0317596-000]: in test [5] (compound concentrations: 100 nM and 1000 nM (sheet 'Samples'), CATDS: 0.20475693554228799), the potency estimated from few doses was 453 nM.
With `Cn1cc(C2=C(c3cccc([N+](=O)[O-])c3)C(=O)NC2=O)c2ccccc21` [RO0317474-000], in test [5] (compound concentrations: 100 nM and 1000 nM (sheet 'Samples'), CATDS: 0.177541909552099), the potency estimated from few doses was 937 nM.
In the case of `Cc1ccc(NC(=O)c2ccc(Cl)cc2)cc1-c1ccc(C(=O)Nc2ccncc2)cc1` [GSK1398467A], the potency estimated from few doses in test [5] (compound concentrations: 100 nM and 1000 nM (sheet 'Samples'), CATDS: 0.25978974702241497) was 761 nM.
For `Cn1cc(C2=C(c3cn(CCCCCO)c4ccccc34)C(=O)NC2=O)c2ccccc21` [RO0318053-000], in test [5] (compound concentrations: 100 nM and 1000 nM (sheet 'Samples'), CATDS: 0.35843240047959801), the potency estimated from few doses is 34.1 nM.
As to `COc1ccc(C2=C(Nc3cccc(O)c3)C(=O)NC2=O)cc1` [SB-390766], the potency estimated from few doses in test [5] (setting [7]) is 861 nM.
Same read-out and setting: for `COc1cc2ncn(-c3cc(OCc4sccc4Cl)c(C(N)=O)s3)c2cc1OC` [GSK448459A] the value was 1270 nM.
Take `NC(=O)c1cccnc1COc1cc(-c2ccc(N3CCOCC3)nc2)cc2ncccc12` [BI01125081]: the potency estimated from few doses in test [1] (setting [7]) is 1350 nM.
As for `COc1ccc(C2=NC(c3ccc(Cl)cc3F)C(C(=O)Nc3ccc4[nH]ncc4c3)=C(C)N2)cn1.O=C(O)C(F)(F)F` (centres unmarked) [GSK534913A], the potency estimated from few doses in test [5] (setting [7]) was 1050 nM.
As to `Cl.Fc1cccc(COc2ccc(Nc3ncnc4cc(-c5ccc[nH]5)sc34)cc2Cl)c1` [GW693881A], the potency estimated from few doses in test [5] (compound concentrations: 100 nM and 1000 nM (sheet 'Samples'), CATDS: 0.17026663208719101) is 1170 nM.
For `Fc1ccc(-c2nn3ccccc3c2-c2ccncc2)cc1` [GW434756X], the potency estimated from few doses in test [6] is 1440 nM.
